Results published in PMC4336329 (PLoS ONE, 2015).
Among all 310,000 compounds or so, about 14,000 (4.5%) showed an effect of 50% or more. Effects have a minus sign here. The full list was thinned out, with strong results kept by preference.

Each compound was assayed against human ether-à-go-go-related gene (hERG) potassium channel (human, UniProt Q12809) (assay: primary screen, population patch clamp on CHO cells stably expressing hERG; higher = less effect of the substance).
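Note: peak tail current of the secondary pulse compared with the same well before compound.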

Chain of human ether-à-go-go-related gene (hERG) potassium channel (Q12809 whole entry, looked up): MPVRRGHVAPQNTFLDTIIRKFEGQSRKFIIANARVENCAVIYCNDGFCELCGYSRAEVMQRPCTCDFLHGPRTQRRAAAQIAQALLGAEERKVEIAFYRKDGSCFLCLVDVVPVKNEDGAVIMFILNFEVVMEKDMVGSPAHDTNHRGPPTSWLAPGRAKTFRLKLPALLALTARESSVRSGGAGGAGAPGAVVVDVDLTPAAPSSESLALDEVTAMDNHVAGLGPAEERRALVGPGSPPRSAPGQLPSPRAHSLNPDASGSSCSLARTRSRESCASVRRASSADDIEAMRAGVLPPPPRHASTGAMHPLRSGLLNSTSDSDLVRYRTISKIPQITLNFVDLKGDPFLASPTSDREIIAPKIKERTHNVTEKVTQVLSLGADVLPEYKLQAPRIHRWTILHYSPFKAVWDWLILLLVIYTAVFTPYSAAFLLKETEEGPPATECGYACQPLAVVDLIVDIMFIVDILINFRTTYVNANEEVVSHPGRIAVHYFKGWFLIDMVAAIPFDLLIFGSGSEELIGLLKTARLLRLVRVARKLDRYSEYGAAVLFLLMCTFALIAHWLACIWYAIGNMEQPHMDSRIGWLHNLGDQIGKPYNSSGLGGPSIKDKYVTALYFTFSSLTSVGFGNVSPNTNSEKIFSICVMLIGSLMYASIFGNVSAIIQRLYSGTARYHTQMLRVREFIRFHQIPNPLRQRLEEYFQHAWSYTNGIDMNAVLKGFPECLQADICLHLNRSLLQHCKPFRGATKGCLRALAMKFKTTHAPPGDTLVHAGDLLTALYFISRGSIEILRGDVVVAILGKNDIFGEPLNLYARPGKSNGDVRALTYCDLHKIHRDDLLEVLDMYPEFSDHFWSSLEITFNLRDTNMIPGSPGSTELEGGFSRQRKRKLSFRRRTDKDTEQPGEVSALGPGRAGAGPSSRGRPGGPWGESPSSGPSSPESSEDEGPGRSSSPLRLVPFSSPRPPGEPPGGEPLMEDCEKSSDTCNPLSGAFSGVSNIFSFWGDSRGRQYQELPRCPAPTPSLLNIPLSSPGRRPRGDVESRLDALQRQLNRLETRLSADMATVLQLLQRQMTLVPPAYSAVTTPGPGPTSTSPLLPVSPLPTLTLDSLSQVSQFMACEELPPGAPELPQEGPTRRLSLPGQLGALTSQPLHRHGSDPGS

| Compound | hERG current change (%, negative = inhibition) at 10uM [%] |
| --- | --- |
| Cc1ccsc1CNn1cnnc1SCc1ccc(Cl)cc1 | 13 |
| CC(=O)Oc1ccccc1N(C(C)=O)S(=O)(=O)c1ccc2ccccc2c1 | 7.06 |
| Cc1ccc(SCC(=O)Nc2ccc(F)cc2[N+](=O)[O-])cc1C | 11.7 |
| CN(Cc1ccccc1)CC(O)COc1ccc(CNCCc2cccnc2)cc1 (stereo not drawn) | -11.5 |
| Cc1cc(C(=O)NNc2c(Cl)cccc2Cl)no1 | 3.46 |
| COc1ccccc1CCCNC(=O)C1CCC(=O)N(Cc2ccccc2F)C1 (stereo not drawn) | -1.76 |
| O=C1CC(c2ccccc2)CC(O)=C1C=NCCc1ccccc1 (stereo not drawn) | 6.57 |
| c1ccc(Cn2c(SCc3nc4ccccc4s3)nnc2-c2ccco2)cc1 | -34.1 |
| COc1ccc(CCNC2CCc3ccccc3C2)cc1 (stereo not drawn) | -56 |
| COCCNC(=O)Cn1nc(-c2ccc(C)cc2)ccc1=O | 8.83 |
| COCCNC(=O)c1cc2ncc(Br)cn2n1 | 5.41 |
| CSc1ccc2c(c1)C(N1CCN(C)CC1)Cc1ccc(F)cc1S2.O=C(O)/C=C\C(=O)O (stereo not drawn) | -58.8 |
| Cl.OC(CNC1CCCC1)COc1c(F)cc(Br)cc1F (stereo not drawn) | -27.3 |
| Cc1nc(SCC(=O)c2c(N)n(C3CC3)c(=O)[nH]c2=O)[nH]c(=O)c1CCO | 17 |
| Cc1ccc(S(=O)(=O)NCc2ccccc2C)cc1 | 11.6 |
| CCN(Cc1cc2ccccc2[nH]c1=O)C(=O)c1cccc([N+](=O)[O-])c1 | -21.8 |
| Cl.OC(COCc1ccccc1)CN1CCc2ccccc2C1 (stereo not drawn) | -25.7 |
| CCCN=C1CC(C)(C)CC(=O)/C1=C(/O)CCCN1C(=O)c2ccccc2C1=O | -11.4 |
| COc1ccc(-c2csc3ncnc(NCCCO)c23)cc1 | -13.3 |
| Cc1ccc(-c2nnc3n2N=C(c2ccccc2)CS3)cc1 | 3.15 |

| Compound | hERG current change (%, negative = inhibition) at 10uM [%] |
| --- | --- |
| CCC1CCCCN1CCCNC(=O)C(C)n1nc(C)c2sc3ccccc3c2c1=O (stereo not drawn) | -69.8 |
| O=C(CSc1nnc(CNC(=O)c2ccco2)o1)Nc1ccc(F)cc1F | 8.95 |
| O=C(c1cc2ccccc2cc1O)N1CCN(c2ccc([N+](=O)[O-])cc2)CC1 | -40.3 |
| COc1ccc(F)cc1S(=O)(=O)NCC(c1ccco1)N1CCc2ccccc2C1 (stereo not drawn) | -30.4 |
| C=CCc1cccc(C2Nc3ccccc3C(=O)N2O)c1O (stereo not drawn) | 7.52 |
| CC(=O)NC(Cc1ccc(F)c(F)c1)C(=O)NC1CCN(c2c(Cc3ccccc3)c(C)nc3ncnn23)CC1 (stereo not drawn) | -58.7 |
| O=C(CNC(=S)N(CCCN1CCOCC1)Cc1cccs1)NCc1ccc(Cl)cc1 | -67.7 |
| CC(C)CCC1(CCNC(=O)c2cccs2)CCOC(C)(C)C1 (stereo not drawn) | -8.99 |
| CC(C)CN1CCC(=O)N(CCO)CC1 | 1.33 |
| CCC1(CC)C(=O)C2=C3C1[C@H](C(=O)OC)C=C(C(=O)OC)C[C@H]3[C@H]1C(=O)N(CC(=O)OC)C(=O)[C@H]1[C@H]2C (stereo partly drawn) | 5.84 |
| COC(=O)C1CCN(C(=O)c2cc3ccccc3oc2=O)CC1 | -7.44 |
| CCN1CCN(CCCNC(=O)c2ccc(NC(=O)C3=CSCCO3)cc2)CC1 | 19.9 |
| Br.N=C1CCCN1CC(=O)c1ccc(Cl)cc1 | 1.8 |
| CCOc1ccccc1C1CC(c2cccc(NS(C)(=O)=O)c2)=NN1C(=O)c1ccccc1 (stereo not drawn) | -38.1 |
| COc1cccc(CNC(=O)C2CCN(c3ncnc4c3nc3n4CCCCC3)CC2)c1 | 16.7 |
| Cc1ccc(C(=O)NCCc2nc3ccccc3[nH]2)cc1[N+](=O)[O-] | -31.8 |
| CC(=O)Nc1ccc(OCC(O)CN2CCN(c3cc(Cl)ccc3C)CC2)cc1 (stereo not drawn) | -30.8 |
| COc1ccc(C2CC(=O)C=C(NCC3CCCO3)C2)cc1 (stereo not drawn) | -9.1 |
| CCOC(=O)N1CCN(C(=O)COc2cccc3c2CCN(Cc2ccc(F)cc2)C3=O)CC1 | -61 |
| CCCOc1ccc(OCCSc2ncccn2)cc1 | -2.55 |

| Compound | hERG current change (%, negative = inhibition) at 10uM [%] |
| --- | --- |
| O=C(NC1CCCCC1)C(c1ccncc1)N(Cc1ccc(F)cc1)C(=O)c1ccccn1 (stereo not drawn) | -5.49 |
| Cc1ccc2oc(C(=O)N(C)Cc3ccc(C)o3)c(C)c2c1 | 10.6 |
| FC(F)(F)c1nnc2ccc(Sc3ccccn3)nn12 | 17.1 |
| COc1ccc(NC(=S)Nc2ccc3cn[nH]c3c2)cc1 | -11.9 |
| CN1CCN(c2ccc(NC(=O)c3ccc4ccccc4c3)cc2)CC1 | -66.1 |
| CC(C)[C@@H](C(=O)NCc1ccco1)N1C(=O)N2CCc3c([nH]c4ccccc34)[C@@]2(C)C1=O | -15.6 |
| CC1CCCCN1CCNC(=O)c1cc2c(-c3ccccc3F)nn(C)c2s1 (stereo not drawn) | -56.1 |
| O=[N+]([O-])c1ccccc1Sc1nccn1Cc1ccccc1 | -21.6 |
| CCCCCOc1ccc(CSCCNC(=S)Nc2ccccc2)cc1 | -5.94 |
| Cc1cccc(N2CCN(S(=O)(=O)c3cc(-c4cc(C)no4)ccc3C)CC2C)c1 (stereo not drawn) | 18.9 |
| N#Cc1ccccc1OCC(=O)Nc1cccc(S(=O)(=O)N2CCCC2)c1 | 5.17 |
| CC(C)c1ccc(S(=O)(=O)c2n[nH]n3c2nc(=O)c2ccccc23)cc1 | -16.7 |
| CN(C)CCNC(C(=O)Nc1cccc(S(=O)(=O)N2CCOCC2)c1)c1ccccc1 (stereo not drawn) | -70.3 |
| COc1ccc(S(=O)(=O)N2CCN(C3Cc4ccccc4C3)CC2)cc1 | 11.8 |
| O=[N+]([O-])c1ccc(C[n+]2cc(-c3ccc(Cl)c(Cl)c3)n3c2CCCCC3)cc1.[Br-] | -15.7 |
| O=[N+]([O-])c1ccc(CSc2nnc(SCc3ccc(Cl)cc3)s2)cc1 | 16.8 |
| O=C(NCc1ccc(Cl)cc1)C1CCN(S(=O)(=O)c2cccs2)CC1 | -3.7 |
| CC1=C(C(=O)N2CCCC(CCC(=O)NCc3ccc(F)c(F)c3)C2)OCCO1 (stereo not drawn) | 3.36 |
| COc1ccccc1N1CCN(Cc2nc(N)nc(Nc3ccc(C)c(Cl)c3)n2)CC1 | -75.5 |
| O=C(C1CCN(C2CCN(Cc3ccc4cc(F)ccc4n3)CC2)CC1)N1CCCC1 | -77.3 |
